Results taken from PubChem BioAssay.
Activity calls are given as the source filed them. Unless noted, how the calls were made is not given here.

How the values were obtained:
[1] = system: Wnt5a (protein binding on small-molecule microarray); assay: small molecules binding Wnt5a protein – biophysical, small-molecule microarray, 635/667 nm fluorescence, primary screen (AID 1142); details: 635 nm fluorescence, higher = more signal;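 further: fluorescence read at 667 nm with signal to noise per printed feature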
[2] = ATP-based viability of Huh7 replicon cells – cell-based, CellTiter-Glo luminescence, basal, 48 h, cytotoxicity control for HCV replication inhibitor project, primary screen (AID 1143); details: higher = more signal, called active from +8 up or from −8 down;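 further: Huh7 hepatoma cells carrying a hepatitis C replication reporter with no stimulus; test concentration not given here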
[3] = Pseudomonas biofilm growth suppression – PAO1 strain, BacTiter-Glo luminescence, LB-PBS, primary screen (AID 1144); details: P. aeruginosa PAO1 biofilm, 12 h, higher = more signal
[4] = basal CRE-LacZ reporter activity in PC12 – cell-based, unstimulated, primary screen (AID 1145); details: no forskolin, luminescence, 4.5 h, higher = more signal, called active from +8 up or from −8 down
[5] = forskolin-driven CRE-LacZ activity in PC12 – cell-based, CRE-LacZ reporter, forskolin-stimulated, primary screen (AID 1146); details: luminescence, 4.5 h, higher = more signal, called active from +8 up or from −8 down;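 further: PC12 cells with 6xCRE LacZ reporter stimulated by forskolin 10 µM; beta-galactosidase reporter signal reflecting CREB driven transcription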
[6] = molecular target: Streptavidin (Streptomyces avidinii) (UniProt P22629); assay: compounds binding control protein streptavidin – biophysical, small-molecule microarray, 635/667 nm fluorescence, artefact control for SMM compound annotation, primary screen (AID 1147); details: higher = more signal;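 further: signal reflects streptavidin binding to arrayed compounds as a control protein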
Chain of Streptavidin (Streptomyces avidinii) (P22629 whole entry, looked up): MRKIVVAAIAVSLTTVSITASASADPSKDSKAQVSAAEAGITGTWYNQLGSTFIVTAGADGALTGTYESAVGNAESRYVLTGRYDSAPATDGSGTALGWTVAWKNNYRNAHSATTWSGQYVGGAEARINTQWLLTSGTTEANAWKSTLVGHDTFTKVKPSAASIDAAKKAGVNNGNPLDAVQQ

[7] = probe aInhba binding on compound microarray – biochemical, small-molecule microarray, 635/667 nm fluorescence, primary screen (AID 1148); details: higher = more signal;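 further: score merges 667nm spot fluorescence with signal-to-noise for antibody binding to printed compounds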
[8] = molecular target: Torsin-1A (Homo sapiens) (UniProt O14656); assay: TOR1A wild-type binding on microarray – cell lysate, small-molecule microarray, lysate, 635/667 nm, primary screen (AID 1149); details: COS7 hTOR1A-WT lysate, 635 nm fluorescence, higher = more signal
Chain of Torsin-1A (Homo sapiens) (O14656 whole entry, looked up): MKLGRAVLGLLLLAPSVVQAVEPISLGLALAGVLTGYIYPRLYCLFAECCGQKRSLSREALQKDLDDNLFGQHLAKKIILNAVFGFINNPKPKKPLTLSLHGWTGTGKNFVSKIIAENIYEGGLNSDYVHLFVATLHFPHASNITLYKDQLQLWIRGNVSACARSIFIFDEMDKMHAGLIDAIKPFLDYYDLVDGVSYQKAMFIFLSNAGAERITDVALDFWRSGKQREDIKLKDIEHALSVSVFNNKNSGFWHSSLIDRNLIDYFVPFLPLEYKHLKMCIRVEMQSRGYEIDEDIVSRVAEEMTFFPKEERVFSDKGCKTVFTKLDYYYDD

[9] = molecular target: Torsin-1A (Homo sapiens) (UniProt O14656); assay: torsin A mutant lysate binding on microarrays – cell lysate, small-molecule microarray, COS7 lysate, 635/667 nm fluorescence, primary screen (AID 1150); details: COS7 hTOR1A mutant lysate, 635 nm fluorescence, higher = more signal;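 further: score pools 667 nm emission and signal to noise measuring lysate protein binding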
[10] = system: Sonic hedgehog protein (Shh); assay: Sonic hedgehog microarray binding compounds – biochemical, small-molecule microarray, 635/667 nm fluorescence, primary screen (AID 1151); details: 635 nm fluorescence, higher = more signal;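 further: Shh protein binding to compounds spotted on small-molecule microarray slides; score combines spot fluorescence intensity with signal-to-noise across triplicate slides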
[11] = optical density shifts of acrAB sulA E. coli – strain DRC41, OD650, 48 h, E. coli filamentation inducer project, primary screen (AID 1152); details: higher = more signal, called active from +8 up or from −8 down;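 further: E. coli MC1000 strain DRC41 lacking acrAB efflux pump and sulA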
[12] = probe aLefty1 binding on compound microarray – biochemical, small-molecule microarray, 635/667 nm fluorescence, primary screen (AID 1153); details: higher = more signal;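 further: score merges spot fluorescence with signal-to-noise ratio from the scanned slide images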
[13] = plasmodial surface anion channel blockers, osmotic lysis – cell-based, P. falciparum Indochina, OD700, 1 h, primary screen (AID 1154); details: P. falciparum Indochina infected RBC osmotic lysis, higher = more signal, called active from +8 up or from −8 down
[14] = plasmodial surface anion channel blockers, osmotic lysis – cell-based, P. falciparum Indochina, OD700, 2 h, primary screen (AID 1155);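 further: lysis reports solute entry through the parasite surface anion channel PSAC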; details: P. falciparum Indochina infected erythrocytes, higher = more signal, called active from +8 up or from −8 down
[15] = changes in parasitized red cell lysis, either direction – P. falciparum Indochina, OD700, 3 h, PSAC antagonist project, primary screen (AID 1156); details: P. falciparum-infected erythrocytes, osmotic lysis, higher = more signal, called active from +8 up or from −8 down
[16] = plasmodial surface anion channel blockers, osmotic lysis – cell-based, P. falciparum Indochina, OD700, 18 h, primary screen (AID 1157); details: P. falciparum Indochina infected erythrocytes, osmotic lysis OD700, 18 h; higher = more signal, called active from +8 up or from −8 down
[17] = S6 kinase pathway phospho-S6 level changes – cell-based, A549, cytoblot, luminescence, serum-stimulated, primary screen (AID 1158); details: 5 h, higher = more signal;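 further: serum-stimulated A549 lung adenocarcinoma cells; signal is phosphorylated S6 detected by cytoblot immunostaining with HRP secondary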
[18] = molecular target: NADPH oxidase 2 (Homo sapiens) (UniProt P04839); assay: compounds shifting NOX2 Amplex Red fluorescence – cell-based, HEK293-NOX2, PMA-stimulated, NOX inhibitor project, primary screen (AID 1159); details: 45 min, higher = more signal, called active from +8 up or from −8 down; further: test concentration not given here
Chain of NADPH oxidase 2 (Homo sapiens) (P04839 whole entry, looked up): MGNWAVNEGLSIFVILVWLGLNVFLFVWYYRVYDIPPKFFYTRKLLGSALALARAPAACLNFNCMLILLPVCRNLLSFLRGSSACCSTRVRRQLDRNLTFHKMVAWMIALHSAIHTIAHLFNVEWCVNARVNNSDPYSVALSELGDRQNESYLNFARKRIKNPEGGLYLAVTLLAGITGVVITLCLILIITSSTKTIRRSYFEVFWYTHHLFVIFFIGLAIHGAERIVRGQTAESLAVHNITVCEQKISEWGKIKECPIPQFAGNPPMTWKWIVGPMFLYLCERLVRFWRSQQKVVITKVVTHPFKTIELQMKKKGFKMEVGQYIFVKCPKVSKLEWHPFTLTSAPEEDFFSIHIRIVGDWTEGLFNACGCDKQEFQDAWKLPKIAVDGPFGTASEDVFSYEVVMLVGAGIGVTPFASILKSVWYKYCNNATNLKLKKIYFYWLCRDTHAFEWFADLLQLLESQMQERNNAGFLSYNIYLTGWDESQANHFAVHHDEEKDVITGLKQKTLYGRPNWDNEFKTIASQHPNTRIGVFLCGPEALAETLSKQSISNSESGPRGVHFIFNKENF

[19] = molecular target: NADPH oxidase 4 (Homo sapiens) (UniProt Q9NPH5); assay: compounds shifting NOX4 Amplex Red fluorescence – cell-based, HEK293-NOX4, tetracycline-induced, NOX inhibitor project, primary screen (AID 1160); details: HEK293-NOX4, Amplex Red H2O2 fluorescence, 45 min; higher = more signal, called active from +8 up or from −8 down
Chain of NADPH oxidase 4 (Homo sapiens) (Q9NPH5 whole entry, looked up): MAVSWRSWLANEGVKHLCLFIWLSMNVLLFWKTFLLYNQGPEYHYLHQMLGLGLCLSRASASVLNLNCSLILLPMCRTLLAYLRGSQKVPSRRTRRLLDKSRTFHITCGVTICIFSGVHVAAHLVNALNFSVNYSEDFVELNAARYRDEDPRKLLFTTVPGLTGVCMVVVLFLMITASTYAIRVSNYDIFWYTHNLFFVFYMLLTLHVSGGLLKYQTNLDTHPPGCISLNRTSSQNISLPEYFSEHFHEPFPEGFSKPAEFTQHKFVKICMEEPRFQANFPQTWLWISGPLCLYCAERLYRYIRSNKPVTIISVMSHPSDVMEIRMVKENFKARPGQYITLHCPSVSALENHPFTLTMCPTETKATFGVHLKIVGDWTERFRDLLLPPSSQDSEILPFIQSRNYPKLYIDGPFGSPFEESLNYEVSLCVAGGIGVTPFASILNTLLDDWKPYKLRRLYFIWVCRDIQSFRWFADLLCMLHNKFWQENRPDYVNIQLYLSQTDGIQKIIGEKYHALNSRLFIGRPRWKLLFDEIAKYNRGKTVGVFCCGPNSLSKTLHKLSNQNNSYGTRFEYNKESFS

[20] = molecular target: NADPH oxidase 5 (Homo sapiens) (UniProt Q96PH1); assay: compounds shifting NOX5 Amplex Red fluorescence – cell-based, HEK293-NOX5, NOX inhibitor project, primary screen (AID 1161); details: HEK293-NOX5, ionomycin, 45 min, higher = more signal
Chain of NADPH oxidase 5 (Homo sapiens) (Q96PH1 whole entry, looked up): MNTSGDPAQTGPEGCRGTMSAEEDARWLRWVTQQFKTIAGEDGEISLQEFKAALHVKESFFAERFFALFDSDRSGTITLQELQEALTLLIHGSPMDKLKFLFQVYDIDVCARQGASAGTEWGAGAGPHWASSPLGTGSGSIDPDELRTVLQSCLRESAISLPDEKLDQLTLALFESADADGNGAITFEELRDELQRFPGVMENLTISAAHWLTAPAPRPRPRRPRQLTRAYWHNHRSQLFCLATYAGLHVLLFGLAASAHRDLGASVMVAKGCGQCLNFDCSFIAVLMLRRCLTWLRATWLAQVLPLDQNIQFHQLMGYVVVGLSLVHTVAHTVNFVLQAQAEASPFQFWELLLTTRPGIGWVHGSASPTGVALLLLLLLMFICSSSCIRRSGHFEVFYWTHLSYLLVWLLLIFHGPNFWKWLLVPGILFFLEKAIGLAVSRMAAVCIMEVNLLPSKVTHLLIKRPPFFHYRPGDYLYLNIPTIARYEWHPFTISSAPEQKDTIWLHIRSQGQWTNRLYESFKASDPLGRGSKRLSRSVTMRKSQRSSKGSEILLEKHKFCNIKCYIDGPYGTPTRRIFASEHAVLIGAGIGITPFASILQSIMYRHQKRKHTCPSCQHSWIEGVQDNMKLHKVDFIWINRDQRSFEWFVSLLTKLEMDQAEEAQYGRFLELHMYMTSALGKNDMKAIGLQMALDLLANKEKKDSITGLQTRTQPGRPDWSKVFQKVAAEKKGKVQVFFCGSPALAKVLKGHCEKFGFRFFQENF

SMILES | composite z-score [1] | z-score [2] | z-score [3] | z-score [4] | z-score [5] | composite z-score [6] | composite z-score [7] | composite z-score [8] | composite z-score [9] | composite z-score [10] | z-score [11] | composite z-score [12] | z-score [13] | z-score [14] | z-score [15] | z-score [16] | z-score [17] | z-score [18] | z-score [19] | z-score [20]
CO[C@H]1O[C@H](CO)[C@@H](OC(=O)Nc2ccc(C#N)cc2)[C@@H]2OC(=O)[C@H](Cc3cccc(Br)c3)C/C=C/C[C@@H](Cc3cccc(Br)c3)C(=O)O[C@@H]12 | 0.563 | -3.82 (inactive) | -1.36 (inactive) | -0.602 (inactive) | -0.404 (inactive) | 0.336 | -0.0327 | 0.185 | -0.163 | 1.34 | 0.766 (inactive) | 0.941 | 1.52 (inactive) | -0.178 (inactive) | 0.842 (inactive) | 0.558 (inactive) | -0.257 | -1.59 (inactive) | 0.311 (inactive) | -0.214
COC(=O)[C@@]1(Cc2ccccc2CN=[N+]=[N-])N=C(c2ccc(OCCCO)cc2)O[C@H]1c1ccccc1CN=[N+]=[N-] | 1.25 | -4.34 (inactive) | -0.166 (inactive) | 1.75 (inactive) | -0.547 (inactive) | -0.754 | -0.154 | -2.13 | 0.0755 | -0.427 | -0.586 (inactive) | 0.0288 | 21.8 (active) | 7.79 (inactive) | 0.912 (inactive) | 1.72 (inactive) | 0.141 | -2.2 (inactive) | -0.00368 (inactive) | -2.01
CN1C=C(C(=O)OCCS(C)(=O)=O)C(C(=O)OCCS(C)(=O)=O)=CC(c2ccc(CO)cc2)=CC1c1cccs1 (stereo not given) | 0.0466 | -1.3 (inactive) | 0.637 (inactive) | 2.34 (inactive) | -1.45 (inactive) | 1.42 | 0.0659 | 0.579 | 0.713 | 0.929 | 0.248 (inactive) | 0.391 | 9.6 (active) | 1.64 (inactive) | 0.298 (inactive) | 0.969 (inactive) | 0.0225 | -0.937 (inactive) | -0.558 (inactive) | -1.98
NCCCCCNC(=O)[C@H]1C[C@H]2C(=O)N[C@@H](Cc3ccccc3)C(=O)N2[C@H]1c1ccc(O)cc1 | 0.234 | 0.169 (inactive) | -0.0304 (inactive) | 0.0124 (inactive) | -0.622 (inactive) | 1.13 | 0.641 | 0.756 | 0.842 | 0.313 | 0.097 (inactive) | 1.01 | 3.38 (inactive) | 0.288 (inactive) | 1.54 (inactive) | 0.204 (inactive) | 0.0042 | 0.354 (inactive) | -0.384 (inactive) | -0.912
CCOC(=O)C1=CCC(c2ccco2)N(S(=O)(=O)c2ccc(C)cc2)C1 (stereo not given) | 0.45 | -2.95 (inactive) | -1.65 (inactive) | -0.0228 (inactive) | 0.887 (inactive) | 1.64 | 0.0841 | 0.55 | 1.24 | 0.409 | 0.323 (inactive) | 0.247 | 9.57 (active) | 1.24 (inactive) | 0.252 (inactive) | 0.731 (inactive) | 0.406 | -0.176 (inactive) | -1.26 (inactive) | 0.758
[N-]=[N+]=NCc1ccccc1[C@@H]1OC(c2ccc(OCCCO)cc2)=N[C@]1(Cc1ccccc1N=[N+]=[N-])C(=O)NCCN1CCOCC1 | 0.959 | -3.14 (inactive) | 1.07 (inactive) | 0.895 (inactive) | -1.78 (inactive) | 0.974 | 0.102 | 1.06 | 1.01 | 0.387 | -0.04 (inactive) | 0.254 | 16.5 (active) | 2.41 (inactive) | 1.46 (inactive) | 1.45 (inactive) | -0.417 | -2.49 (inactive) | -0.406 (inactive) | -1
COCCOC(=O)N1C(=O)[C@@]2(c3cc(C#CCC(C(=O)OC)C(=O)OC)ccc31)[C@H](c1ccc(OCCO)cc1)N1[C@H](c3ccccc3)[C@H](c3ccccc3)OC(=O)[C@H]1[C@@H]2C(=O)Nc1nc2ccccc2s1 | 0.0015 | -1.79 (inactive) | -0.45 (inactive) | 0.0384 (inactive) | 0.282 (inactive) | 0.067 | -0.101 | 0.212 | 0.264 | 1.6 | 2.25 (inactive) | 0.129 | 4.99 (inactive) | 2.47 (inactive) | 0.924 (inactive) | 2.21 (inactive) | 0.0091 | 0.892 (inactive) | 0.647 (inactive) | 0.93
C=C(CCCC)C(=O)CC[C@@H](OC(=O)c1cccnc1)c1ccc(OCCO)cc1 | 1.08 | -2.32 (inactive) | 0.383 (inactive) | 11.5 (active) | 1.62 (inactive) | -0.444 | 0.0857 | 1.12 | 0.507 | 2.35 | -0.704 (inactive) | 0.178 | 20.2 (active) | 4.63 (inactive) | -0.367 (inactive) | 0.774 (inactive) | -0.58 | -1.3 (inactive) | -0.918 (inactive) | -1.39
